Source: PubChem BioAssay
The list is not random: actives were taken first. Their share in the collection is about 3%.
IMPase inh – qHTS Assay for Identifying the Cell-Membrane Permeable IMPase Inhibitors; inhibition (IP1 accumulation), % at 46.1 µM; AID 901, 2007; CHO-M1 cells, IP1 accumulation, HTRF TR-FRET ratio; 120,000 tested, under 10 active; active = well fitted curve in the direction sought with a large enough effect in the signal ratio, not every such curve was filed as active; inconclusive = small, poorly fitted or top-dose-only effect, or a change in a side signal; inactive = no such curve, though single readings can be large or run the other way; the % refers to the signal ratio;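 also: cells stimulated with carbachol in lithium chloride buffer; plate controls were DMSO basal wells for no effect and reference inhibitor wells for full effect; higher means more IMPase inhibition seen as more IP1 and lower FRET ratio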
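The IP-One HTRF competitive assay in carbachol-stimulated CHO-M1 cells quantifies cellular IP1. Compounds spanned up to 46 uM final, and activity is expressed as AC50 from concentration-response fits of the ratio and donor data.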
12-hLO inh – qHTS Assay for Inhibitors of 12-hLO (12-human lipoxygenase); 0.12% of 150,000 active; Polyunsaturated fatty acid lipoxygenase ALOX12 (Homo sapiens), P18054; AID 1452, 2008; Potency, µM (highest dose often 57.1 µM), for inactives: at the top dose activity change, negative = inhibition, hits mostly inhibitors; purified 12-hLO, xylenol orange hydroperoxide absorbance; also: potency is read from the fitted curve at half-maximal effect; nearly all actives have a fitted effect of over 55% in size
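Lipoxygenase turnover measured by absorbance at 573 and 405 nm after Fe-XO development. Human 12hLO 150 nM, arachidonate 40 uM, pH 7.0 Hepes buffer with detergent; 15 min compound preincubation, 30 min reaction.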
PNC assembly inh – High Content Assay for Compounds that inhibit the Assembly of the Perinucleolar Compartment; AID 2417, 2010; 3.1% of 140,000 active; PC3M PTB-GFP, PNC prevalence imaging, 16 h; active compounds read low; activity change (PNC), negative = inhibition, % at 10 µM;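 active = readout at or below -70, meaning at least 70% loss of cells showing the perinucleolar compartment, a nuclear body marking cancer cells; inconclusive = readout between -30 and a set limit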;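 also: plate controls were DMSO wells for no effect and camptothecin positive control wells for full effect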
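Compounds are pinned in duplicate onto adhered PC3M cells stably expressing GFP-tagged PTB and incubated 16 h at 37 C. Cells are then fixed, nuclei stained with Hoechst, and PNC-positive cells counted.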
ALOX15B inhib – qHTS Assay for Inhibitors of 15-hLO-2 (15-human lipoxygenase 2); AID 881, 2007; 0.56% of 110,000 active; Potency, µM (highest dose often 57.1 µM), for the others: at the highest dose activity change, negative = inhibition, actives largely listed as inhibitors; purified 15hLO-2, xylenol orange hydroperoxide absorbance; also: potency is read from the fitted curve at half-maximal effect; nearly all actives have a fitted effect of over 60% in size
Target sequence (O15296 whole entry, looked up): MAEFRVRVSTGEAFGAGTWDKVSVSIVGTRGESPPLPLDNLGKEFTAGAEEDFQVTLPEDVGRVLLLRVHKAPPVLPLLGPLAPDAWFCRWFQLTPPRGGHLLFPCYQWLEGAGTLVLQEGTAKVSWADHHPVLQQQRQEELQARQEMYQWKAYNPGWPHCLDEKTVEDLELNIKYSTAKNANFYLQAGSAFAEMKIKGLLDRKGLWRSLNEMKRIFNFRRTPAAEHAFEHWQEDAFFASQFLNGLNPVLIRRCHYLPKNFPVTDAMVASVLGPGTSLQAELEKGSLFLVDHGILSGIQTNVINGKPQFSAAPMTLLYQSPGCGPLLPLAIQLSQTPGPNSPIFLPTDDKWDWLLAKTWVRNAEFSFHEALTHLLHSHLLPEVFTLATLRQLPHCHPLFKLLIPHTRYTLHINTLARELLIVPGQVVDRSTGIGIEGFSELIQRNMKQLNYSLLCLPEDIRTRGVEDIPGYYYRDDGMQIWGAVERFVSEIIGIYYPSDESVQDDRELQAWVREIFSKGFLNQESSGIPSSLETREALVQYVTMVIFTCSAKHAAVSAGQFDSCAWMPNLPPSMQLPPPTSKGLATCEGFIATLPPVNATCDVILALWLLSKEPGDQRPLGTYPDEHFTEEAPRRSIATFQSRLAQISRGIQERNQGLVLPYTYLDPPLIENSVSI
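Read-out: hydroperoxide product oxidises ferrous iron, measured as xylenol orange complex via the 573-to-405 nm absorbance ratio after 30 min. Reaction: 50 nM enzyme, 15 min compound preincubation, 45 uM arachidonic acid, 90 min RT, Hepes pH 7.5 with Triton X-100.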
* = called active by the depositor; [ ] = remark or other dose. Unless noted, calls follow the shape of the dose curve; as a rule, active = well fitted curve in the direction sought with a large enough effect; inconclusive = small, poorly fitted or top-dose-only effect, or another doubt; inactive = no such curve, though single readings can be large; an effect the other way counts as inactive or inconclusive. Unless noted, % is scaled to controls: 0 for no effect and ±100 for the full control effect.

How did COc1ccc(C(=O)OCCN2CCOCC2)cc1 do in these assays?
IMPase inh: 7; 12-hLO inh: -2%; PNC assembly inh: -100*

What do the screens show for `O=C(CCCCCC(=O)N(CCO)CCO)N(CCO)CCO`?
IMPase inh: -1; 12-hLO inh: -3%; PNC assembly inh: inconclusive; ALOX15B inhib: 5%

How did Cc1cc(C)n(-c2nnc3n2N=C(c2ccccc2)CS3)n1 do in these assays?
IMPase inh: 6; 12-hLO inh: 17%; PNC assembly inh: -135*; ALOX15B inhib: 0%

What do the screens show for `O=C(COc1ccc(C(=O)c2ccccc2)cc1)NCc1ccc(F)cc1`?
IMPase inh: 7; 12-hLO inh: -1%; PNC assembly inh: -81*

Results for COc1ccc(/C=N/NC(=O)Cn2cnc3ccccc3c2=O)cc1 ?
12-hLO inh: -1%; PNC assembly inh: -25

What do the screens show for `CCOC(=O)c1c(N)nn(C(=O)C(C)C)c1-c1ccccc1`?
IMPase inh: 7; 12-hLO inh: 1%; PNC assembly inh: -17; ALOX15B inhib: 4%

Results for COc1ccccc1-c1c(C#N)c(N)nc2c1CCc1ccccc1-2 ?
12-hLO inh: -25%; PNC assembly inh: inconclusive

How did Cc1ccc(NC(=O)/C=C/c2ccc([N+](=O)[O-])s2)cc1 do in these assays?
12-hLO inh: -2%; PNC assembly inh: -17

What do the screens show for `C/C(=N\NC(=O)CSCc1cccc(Br)c1)c1ccc([N+](=O)[O-])cc1`?
IMPase inh: -1; 12-hLO inh: -1%; PNC assembly inh: 51; ALOX15B inhib: 4%

How did COc1cccc(-n2c(SCC(=O)Nc3nccs3)nnc2-c2ccoc2C)c1 do in these assays?
IMPase inh: -10; 12-hLO inh: 3%; PNC assembly inh: -100*

How did CCCCN1C(=O)CCC(C(=O)O)C1c1ccccc1 (configuration not stated) do in these assays?
IMPase inh: 4; 12-hLO inh: 7%; PNC assembly inh: -102*

What do the screens show for `CC(=O)C1=C(O)CC(c2ccccc2)CC1=NCCc1c(C)[nH]c2ccc(C)cc12` (configuration not stated)?
12-hLO inh: -1%; PNC assembly inh: -119*

What do the screens show for `CC(=O)O[C@]1(C)CC[C@]23CC1C(C)(C)C2CC[C@@H]3C` (some centres not stated)?
12-hLO inh: -2%; ALOX15B inhib: 20%

How did CCOC(=O)C(C(=O)NCCCN1CCOCC1)C1CCCCC1 (configuration not stated) do in these assays?
IMPase inh: 9; 12-hLO inh: 2%; PNC assembly inh: -100*

Results for O=C1C(=O)c2ccc(-c3ccccc3)cc2-c2ccccc21 ?
IMPase inh: inconclusive; 12-hLO inh: 2%; PNC assembly inh: -105*

Results for CCOc1ccccc1NC(=O)CN(c1cc(C)cc(C)c1)S(=O)(=O)c1c(C)noc1C ?
IMPase inh: 4; 12-hLO inh: 11%; PNC assembly inh: 31; ALOX15B inhib: 5%

What do the screens show for `Cc1cc(C(=O)Oc2ccccc2C(=O)O)c(C)o1`?
IMPase inh: 5; 12-hLO inh: -4%; PNC assembly inh: -100*; ALOX15B inhib: 7%

Results for CCCCN(CC(=O)Nc1c(C)cccc1CC)C(=O)SCC ?
IMPase inh: 8; 12-hLO inh: -6%; PNC assembly inh: -11; ALOX15B inhib: -4%

How did O=C(Nc1cc(Cl)ccc1O)c1cc2n(n1)C(C(F)(F)F)CC(c1ccc3c(c1)OCO3)N2 (configuration not stated) do in these assays?
IMPase inh: 3; 12-hLO inh: -1%; PNC assembly inh: -84*; ALOX15B inhib: -28%

Results for CCOC(=O)c1cccc(NC(=O)N[C@@H](C)C(=O)OC)c1 ?
IMPase inh: 0; 12-hLO inh: -8%; PNC assembly inh: 15; ALOX15B inhib: 8%

Results for CCN(CC)S(=O)(=O)c1ccc(Cl)c(C(=O)NC)c1 ?
IMPase inh: 1; 12-hLO inh: 0%; PNC assembly inh: 4; ALOX15B inhib: 6%

How did CCOC(=O)N1CCN(C(=O)CCSc2ccccc2)CC1 do in these assays?
IMPase inh: -6; 12-hLO inh: 3%; PNC assembly inh: 42; ALOX15B inhib: -6%

Results for O=C(Nc1ccc(Cl)cc1)N[C@@H]1c2c(ccc3ccccc23)OC[C@@H]1CO ?
IMPase inh: -3; 12-hLO inh: -12%; PNC assembly inh: -106*; ALOX15B inhib: -3%

How did c1ccc2sc(Cc3nnc4n3CCCCC4)nc2c1 do in these assays?
IMPase inh: -4; 12-hLO inh: 3%; PNC assembly inh: -82*; ALOX15B inhib: -4%

How did c1ccc2[nH]c3cc4ncnc4cc3nc2c1 do in these assays?
12-hLO inh: -3%; PNC assembly inh: -81*

Results for Cc1ccc2c(c1)C=CC(C)N2C(=O)c1ccccc1 (configuration not stated) ?
IMPase inh: -3; 12-hLO inh: -4%; PNC assembly inh: -14; ALOX15B inhib: -9%

What do the screens show for `Cc1ccc(NC(=O)COC(=O)C2CC3C=CC2C3)cc1S(=O)(=O)N1CCCCC1` (configuration not stated)?
IMPase inh: 4; 12-hLO inh: -6%; PNC assembly inh: inconclusive

What do the screens show for `CCc1ccc2nc(N3C(=O)C(O)=C(C(=O)c4ccco4)C3c3cccs3)sc2c1` (configuration not stated)?
IMPase inh: -13; 12-hLO inh: 6%; PNC assembly inh: -100*

How did C/C=C/Cn1c(SCCCc2ccccc2)nc2c1c(=O)[nH]c(=O)n2C do in these assays?
IMPase inh: 0; 12-hLO inh: -10%; PNC assembly inh: -119*

What do the screens show for `CC(=O)c1ccc[nH]1`?
12-hLO inh: 2%; ALOX15B inhib: -1%

Results for CSc1nc(-c2ccco2)cc(-c2ccccc2)c1C#N ?
IMPase inh: inconclusive; 12-hLO inh: -7%; PNC assembly inh: -27; ALOX15B inhib: -23%

What do the screens show for `COCCOC(=O)c1[nH]c2c(c1C)C(=O)CC(c1ccc(F)cc1)C2` (configuration not stated)?
IMPase inh: 4; 12-hLO inh: -2%; PNC assembly inh: inconclusive; ALOX15B inhib: -2%

Results for Cc1ccc(C(=O)Nc2c(C)n(C)n(-c3ccccc3)c2=O)cc1S(=O)(=O)N1CCOCC1 ?
IMPase inh: 1; 12-hLO inh: 0%; PNC assembly inh: 26; ALOX15B inhib: 14%

What do the screens show for `Cc1cccc(NS(=O)(=O)c2cc(C(=O)OCC(=O)Nc3cc(C)on3)ccc2C)c1`?
IMPase inh: -2; 12-hLO inh: 3%; PNC assembly inh: inconclusive; ALOX15B inhib: -11%

How did c1ccc2sc(SN3CCOCC3)nc2c1 do in these assays?
IMPase inh: -6; 12-hLO inh: -4%; PNC assembly inh: inconclusive; ALOX15B inhib: 20µM*

How did Cc1ccccc1NC(=O)c1ccc(CN(c2ccccc2)S(=O)(=O)c2ccccc2)cc1 do in these assays?
12-hLO inh: 0%; PNC assembly inh: -134*
